FXN GAA850 act: FXN promoter activators, primary screen, cell-based, luciferase luminescence, HEK293 lucGAA850 | HEK293 lucGAA850 FXN promoter luciferase reporter, 24 h; percent of 10 µM SAHA response | activation, % at 6 µM | actives 0.56% (n = 360,000);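 active = activation above the average of all compounds screened plus 3 SD, cutoff fixed separately per campaign, cut at about 7.5% in these data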
AHR activator: AHR activators, primary screen, cell-based, luminescence, luciferase reporter, human; AID 2796, 2010; activation, % at 5 µM; AHR-responsive luciferase reporter cells; actives 2.5% (n = 320,000); Aryl hydrocarbon receptor (Homo sapiens), P35869; in the data active = activation above about 47%
Target sequence (P35869 whole entry, looked up): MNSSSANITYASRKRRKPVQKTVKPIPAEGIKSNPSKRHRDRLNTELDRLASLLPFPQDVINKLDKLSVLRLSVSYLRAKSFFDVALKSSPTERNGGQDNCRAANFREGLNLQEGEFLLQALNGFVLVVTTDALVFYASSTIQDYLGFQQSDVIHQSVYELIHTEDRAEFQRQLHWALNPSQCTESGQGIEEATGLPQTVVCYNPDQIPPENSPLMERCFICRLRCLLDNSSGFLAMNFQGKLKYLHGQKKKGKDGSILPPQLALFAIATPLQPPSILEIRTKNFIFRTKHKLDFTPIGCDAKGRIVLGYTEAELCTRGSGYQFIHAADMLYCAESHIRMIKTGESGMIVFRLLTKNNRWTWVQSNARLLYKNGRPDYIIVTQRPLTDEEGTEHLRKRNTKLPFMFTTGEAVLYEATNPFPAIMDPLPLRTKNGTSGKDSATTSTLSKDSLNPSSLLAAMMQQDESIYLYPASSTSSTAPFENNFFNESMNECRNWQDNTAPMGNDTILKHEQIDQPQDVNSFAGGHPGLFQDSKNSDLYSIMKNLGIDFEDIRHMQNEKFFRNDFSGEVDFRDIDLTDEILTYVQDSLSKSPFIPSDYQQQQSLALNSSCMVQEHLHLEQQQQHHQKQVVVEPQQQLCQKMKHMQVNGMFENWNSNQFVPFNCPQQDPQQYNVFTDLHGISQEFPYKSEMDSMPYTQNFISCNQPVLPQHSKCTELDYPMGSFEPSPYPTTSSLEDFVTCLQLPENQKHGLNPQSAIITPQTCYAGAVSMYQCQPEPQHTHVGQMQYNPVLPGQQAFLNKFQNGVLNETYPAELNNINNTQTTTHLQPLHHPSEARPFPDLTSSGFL
HSF1 inh: HSF1 inhibitors in luciferase reporter cells, primary screen, cell-based, NIH3T3, luminescence. NIH3T3-HGL HSE-luciferase, MG132-induced, luminescence 8 h; stronger effect = lower value. activity change, negative = inhibition, % at 7.5 µM (by protocol). actives 0.77% (n = 300,000). AID 2098, 2009;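 active = more than half of replicate wells show activity change below -50%, luminescence cut by over half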;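 also: luciferase reports HSF-1 transcriptional activity via heat shock element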
HSF-1 act: HSF-1 activators, primary screen, NIH3T3-HGL cells, MG132 stress, luminescence, single point; NIH3T3-HGL HSF-1 luciferase reporter, 8 h; 100% = twice DMSO control signal; activation, % at 9 µM; actives 1.7% (n = 300,000);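 active = mean replicate activation of at least 50% with a set share of replicates each reaching 50%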
A number is an active result; i = inactive; ? = inconclusive; nt = not tested or not shown. Compounds with a hit are over-represented: about 4.6% of the library has one in this group of screens.

SMILES	FXN GAA850 act	AHR activator	HSF1 inh	HSF-1 act
O=C(c1ccc(Cl)cc1)N1CCN(c2ccc(F)cc2)CC1	i	57.9	i	i
CCC1SC(CC)C(=O)N(CC(=O)Nc2ccc3c(c2)OCO3)C1=O (configuration not stated)	i	i	i	53
COc1cccc(/C=N/NC(=O)c2c(-c3ccccc3)noc2C)c1	i	i	i	i
Nn1c(-c2cccc(Br)c2)n[nH]c1=S	i	i	-54	i
COc1cccc(NC(=O)c2cc3cccc(OC)c3o/c2=N\O)c1	nt	63	i	59
CC(C)NC(=O)c1cc2c(s1)CCCC2	i	i	i	i
c1ccn2c(SCc3ccc4c(c3)OCO4)nnc2c1	i	i	-65	i
CCCN1C2CCCC1CC(NC(=S)Nc1ccc(OC)cc1)C2 (configuration not stated)	i	i	i	i
COc1ccc(-c2csc(NC(=S)NC(=O)c3ccco3)n2)cc1	i	i	i	52
CS(=O)(=O)N1CCC(C(=O)Nc2ccc(Oc3ccccc3)cc2)CC1	i	i	i	i
O=C(N/N=C/c1ccccn1)c1cc(-c2ccc(Cl)cc2)nc2ccccc12	i	50	i	147
C=CSc1sc(Cl)c(N2CCOCC2)c1[N+](=O)[O-]	i	i	i	i
COc1ccc(-c2csc(-c3ccccc3)n2)c(OC)c1	i	i	i	54
CC(C)CCNC(=O)CCC(=O)NNc1nc2ccccc2c2nc(-c3ccccc3)nn12	i	i	i	i
COc1ccccc1NC(=S)Nc1ccc2cn[nH]c2c1	i	i	i	i
N#Cc1ccc(/C=N/NC(=O)c2cc(-c3cccs3)nc3ccccc23)cc1	i	i	i	60
Cc1cc(/C=C2\SC(=O)N(C)C2=O)c(C)n1-c1ccc(S(N)(=O)=O)cc1	i	i	i	i
Cc1nc([N+](=O)[O-])c(Br)n1Cc1ccccc1	i	i	i	77.2
COc1ccccc1NC(=O)/C(=C\c1cccs1)NC(=O)c1ccco1	i	66.3	i	i
c1ccc(-c2nc3nc4ccccc4nc3n2CC2CCCO2)cc1 (configuration not stated)	i	i	i	i
CCN1C(=O)N(CC)C2C1N(C(C)=O)C(=O)N2C(C)=O (configuration not stated)	i	i	i	i
CC1(C)c2cc(O)ccc2OC1N1CCOCC1 (configuration not stated)	i	i	i	?
COC(=O)Cc1ccc(OC2(C)CCN(Cc3csc4ccccc34)C2)cc1 (configuration not stated)	i	nt	nt	nt
CN(C)c1ccc(CN2CCC(C(=O)NC(c3ccc(Cl)cc3)c3cnccn3)CC2)cc1 (configuration not stated)	i	nt	nt	nt
Cc1ccccc1-c1cc(C(=O)N/N=C/c2cccnc2)c2ccccc2n1	i	nt	nt	nt
SMILES	FXN GAA850 act	AHR activator	HSF1 inh	HSF-1 act
COc1ccc(N2C(=O)C3C(C2=O)C2C=CC3C23CC3)c([N+](=O)[O-])c1 (configuration not stated)	i	i	i	i
Cc1ccc(-n2ncc3c(=O)n(CC(N)=O)cnc32)cc1C	i	i	i	i
COc1ccc(S(=O)(=O)N(C)C)cc1NC(=O)C1CCN(c2ncnc3sc(C)c(C)c23)CC1	i	nt	nt	nt
C=C(C(=O)c1ccccc1)C(C)C(=C)C(=O)c1ccccc1	i	i	i	79
COc1cc(/C=N/Nc2ccccc2C(F)(F)F)ccc1O	i	i	i	i
COc1cc(OC)c(N(C)C(=O)CCNC(=O)Cn2cnc3ccccc3c2=O)cc1Cl	i	i	i	i
COc1cc(/C=N/NS(=O)(=O)c2ccc3ccccc3c2)ccc1OCc1ccc(C(=O)O)cc1	i	i	-74	i
O=C(Nc1cccc(F)c1)c1ccc2c(c1)OCCO2	i	i	i	57
CC(=O)c1ccc(NC(=S)N2C(C)CCCC2C)cc1 (configuration not stated)	nt	i	i	59
Clc1ccc(OCc2nnc(-c3ccccc3Br)o2)cc1	i	i	i	i
CCOC(=O)C1=NN(C(=O)c2ccc(C)cc2)C(O)(c2ccc(Cl)cc2)C1 (configuration not stated)	i	i	i	166
COc1cc(OC)c(C2NC(=O)CCC2[N+](=O)[O-])cc1OC (configuration not stated)	i	i	i	i
Cc1ccc(N(CCCCN2C(=O)c3ccccc3C2=O)C(=O)c2cccs2)cc1	i	i	i	i
Cc1ccc(S(=O)(=O)N2CCN(C(=O)c3ccccc3Cc3ccccc3)CC2)c(C)c1	i	i	i	i
CN1CCN(C(=O)NCC23CC4CC(CC(C4)C2)C3)CC1	i	i	i	i
O=C(Oc1cccc2cccnc12)c1ccc(Br)o1	i	i	i	66
Cc1ccc2nc(NCc3ccccc3)c(C#N)cc2c1	i	i	i	i
COc1cccc(-c2noc(-c3ccoc3C)n2)c1	i	69	i	i
Cc1ccc(C)c(C(=O)CCC(=O)NNC(=O)Cn2nc(C)cc2C)c1	i	i	i	i
O=c1cc(N2CCCCC2)c(-c2ccccc2)nn1Cc1ccccc1Cl	i	i	i	i
Cc1cc(C)n(-c2nc(NC(C)C)nc(NC(C)C)n2)n1	9.6	i	i	i
COc1ccc(NC(=O)CN(C)S(=O)(=O)c2ccc(Br)s2)cc1OC	i	i	i	55
COc1cnn(-c2cc(Oc3ccc(C)cc3)ncn2)c(=O)c1Cl	i	i	i	95
Oc1cccc(C=Nc2cccc3ccccc23)c1O	i	50.8	i	i
O=C(Nc1cccnc1)c1ccc(NS(=O)(=O)c2cc([N+](=O)[O-])ccc2Cl)cc1	i	i	i	i
SMILES	FXN GAA850 act	AHR activator	HSF1 inh	HSF-1 act
CN(C)C(CNC(=O)CCC(=O)c1ccc(Br)cc1)c1ccccc1 (configuration not stated)	i	i	i	62.7
CC(C)Oc1ccc(C(=O)Nc2nc3ccccc3[nH]2)cc1	i	i	i	i
O=[N+]([O-])c1cc([N+](=O)[O-])c(Oc2c(F)cccc2F)cc1NN1CCCCC1	i	i	i	62
CC1=NN(C(N)=S)C(=O)C1N=Nc1ccccc1Cl (configuration not stated)	i	i	i	i
O=C(c1ccncc1)N1CCN(c2cccc(C(F)(F)F)c2)CC1	i	i	i	i
O=C(Nc1ccccc1)Nc1ccccc1Br	i	i	i	i
Clc1ccc(-c2nnc(-c3ccc(Br)o3)o2)c(Cl)c1	i	i	i	60.4
CCCNC(=O)c1ccc2c(=O)c(O)c(-c3ccc(F)cc3)[nH]c2c1	i	70	i	i
Cc1cc(O)c(C(=O)/C=C/c2ccccc2)c(=O)o1	i	nt	i	i
Cc1cccc(-c2nnn3c2nc(NCCc2ccc(S(N)(=O)=O)cc2)c2ccccc23)c1	i	50	i	i

From PubChem
